The text below walks through data of the supplement of paper PMC6555819.

The test system of this assay is LXRb:RXRa (NR concentration 270 nM, RXRa partner concentration 90 nM). Put plainly: PBM binding z-score (relative to random genomic background probes); higher = stronger binding; sequences stand for … in GC…GCGATTGACAGCGTAGAATGAAGG
As to the method:
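Protein-binding microarray (Agilent 4x180K custom design, double-stranded 60-nt probes: 5' GC cap, 34-nt variable region, 24-nt constant primer region; full probe sequence given). Purified or IVT nuclear receptor:RXRα heterodimers (3:1 NR:RXRα, mostly 270:90 nM) or homodimers were incubated for 1 h in PBS with 2% milk and no ligand, then detected with Alexa488 antibodies. Fluorescence from o1-orientation probes (~5 replicates averaged) was converted to z-scores against 500 random hg19 background probes. Variable regions are seed direct-repeat (DR0–DR5) sites, all their single-nucleotide variants and half-site ablations.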
CGAACGAGGTCATCCAGGACAGTGAATACATTGA yielded a PBM binding z-score of 5.42.

Regarding CGAACGAGGTCAAAGGACAGTGAAAGGCGACGTA, the PBM binding z-score is 4.81.

CGAACTAGGTCATTGACAGGACAGTGGATAGTAA yielded a PBM binding z-score of 1.97.

Sequence TTACCAAGGTGAACGGTCGTTGATGCACGCCTTG gave a PBM binding z-score of 0.334.

On to GCTGCTAGGTCAACTGATGGCCAGCTAAAGCTCG, for which the PBM binding z-score is 1.66.

TCTCGGAGGACACAAAGGTCAGAGCTTTCCAGAG registered a PBM binding z-score of 3.15.

In the case of CGTCCAAGGTCATATGAGGTCAGTGAAGACAGAT, the PBM binding z-score stood at 6.58.

Turning to CAAACTAGGTCACAGTGGTCAAAGTCCGTGCGTA, the PBM binding z-score was 2.4.

Take CAAACCAGGTCAAGAGGTCAAAGTCCGCTTCCCG: the PBM binding z-score was 5.73.

Turning to TAGCCTAGGTCATTCAGGGGCAAGTATAGAAAGC, the PBM binding z-score was 4.97.

On to CGTCCAAGGTTAAGGTCAGTGAAAGAGACTCGAA, for which the PBM binding z-score worked out at 2.62.

For the sequence AGAATGAGGTTAAGTTCAGGGAAACAGAATACAT, the PBM binding z-score is 2.78.

As to GCATATAGGTAATACAAGGTCAAAGTCCGATTGT, the PBM binding z-score was 5.63.

Turning to CCTTACGGGTCACTGACAGGTTATAGCGTTTGGA, the PBM binding z-score is 3.4.

On to CGTCAAAGGTCAGCAGGTCAGTGAAAGCGACGTG, for which the PBM binding z-score was 4.97.

Turning to AGAATGAGGTCATACGTAGATCAGGGAAGAAAGT, the PBM binding z-score was 5.

Sequence TAGCCTAGTTCATTCAGGGGCCAGTATAGAAAGC yielded a PBM binding z-score of 0.643.

TAGCCTAGGTCATGCGGCCCAGTATAGTGTCGGC gave a PBM binding z-score of 1.69.

Sequence CGAACTACGTCATCCAGGACAGTGAATACATTGA had a PBM binding z-score of -0.00555.

Turning to CAAACTAGGTCAAGGTCTAAGTCGGTTTGTGCCA, the PBM binding z-score turned out to be 1.6.

For CGAACGAGGTCATTGACAGGACAGTGAATAGTAA, the PBM binding z-score came to 5.01.

Take TAGCCTAGGGCATTCAGGGGCCAGTATAGAAAGC: the PBM binding z-score was -0.231.

The sequence ATATGTAGTTTATCGGGTCATTCAGTTTGCGCAT registered a PBM binding z-score of 2.94.

Consider CGAACAAGGTCATCCAGGACAGTGAATACATTGA, for which the PBM binding z-score worked out at 4.67.

TAGCCTAGGTTATGGGCCAGTATACCACGCGAAC: the PBM binding z-score was 0.13.

GATATAGGGTCAGCTAGAGGCCAGAGTATGGAAA gave a PBM binding z-score of 2.77.

With AGAATGAGGTTAAACGTAGATCAGGGAAGAAAGT, the PBM binding z-score came out at 2.42.

The sequence CCGACTGGGGCAAGGTCACCATAACGCACAGCCA showed a PBM binding z-score of 2.81.

Sequence TCTGCTAGGTCATCGATGGTCAGCTAATCTGCTA displayed a PBM binding z-score of 1.73.

ATTTGTAGGTTACATCCGGGTCATTCAGGCTATG had a PBM binding z-score of 3.54.

Consider CGAACTAGGTCAAGGCCAGTGAATCTCCGCACGC, for which the PBM binding z-score was 1.44.

CGAACTAGGTCAAAGGACATTGAAAGGCGACGTA came in with a PBM binding z-score of 2.06.

Take CGTCCAAGGACAATGCTAGGTCAGTGAAAGCATT: the PBM binding z-score was -0.0607.

For the sequence ATCGAAAGGTCTAAGGTGAGTATACCCACCCGAA, the PBM binding z-score came to 0.196.

AGAATGAGATTACCAAAGATCAGGGAAACGCTTG: the PBM binding z-score was -0.266.

In turn, CGTCAAAGTTCAACTGAGGTAACGTAAAGCACGC gave a PBM binding z-score of 4.09.

The sequence TAGCCTAGGTCACATCGGGCCAGTATACGCTATA returned a PBM binding z-score of 2.29.

Regarding AATACAGGGTCACGAGGCCAGAGTAGGTACGAAT, the PBM binding z-score stood at 4.97.

The sequence TCTATTAGTTGATTAGGGCAACCGAAACAGCGGA yielded a PBM binding z-score of 0.544.

For the sequence CGAACTAGGTCGTCCAGGACAGTGAATACATTGA, the PBM binding z-score came to 0.123.
